Assay results reported in PubChem BioAssay (NCATS).
Activity calls are given as the source filed them. Cut-off read from the data, not from the text of the source: active = potency below about 10 µM; inactive = the rest. Residues, ends and D or L forms follow the SMILES beside them.

Target: Lysosomal acid glucosylceramidase (Homo sapiens) (UniProt P04062)
Experiment: Glucocerebrosidase-p2 (AID 348)
Conditions: purified GBA, blue fluorogenic substrate, 40 min
Method in brief: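 Compounds titrated from 0.6 nM upwards against 0.2 nM enzyme in pH 5.9 citric acid/KH2PO4, taurocholate, tween-20; blue fluorogenic substrate 80 uM, 40 min room temperature, stopped and read Ex 365/Em 440 for AC50.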
Potency is the fitted concentration of half-maximal effect.

Lysosomal acid glucosylceramidase (Homo sapiens), sequence (P04062 whole entry, looked up): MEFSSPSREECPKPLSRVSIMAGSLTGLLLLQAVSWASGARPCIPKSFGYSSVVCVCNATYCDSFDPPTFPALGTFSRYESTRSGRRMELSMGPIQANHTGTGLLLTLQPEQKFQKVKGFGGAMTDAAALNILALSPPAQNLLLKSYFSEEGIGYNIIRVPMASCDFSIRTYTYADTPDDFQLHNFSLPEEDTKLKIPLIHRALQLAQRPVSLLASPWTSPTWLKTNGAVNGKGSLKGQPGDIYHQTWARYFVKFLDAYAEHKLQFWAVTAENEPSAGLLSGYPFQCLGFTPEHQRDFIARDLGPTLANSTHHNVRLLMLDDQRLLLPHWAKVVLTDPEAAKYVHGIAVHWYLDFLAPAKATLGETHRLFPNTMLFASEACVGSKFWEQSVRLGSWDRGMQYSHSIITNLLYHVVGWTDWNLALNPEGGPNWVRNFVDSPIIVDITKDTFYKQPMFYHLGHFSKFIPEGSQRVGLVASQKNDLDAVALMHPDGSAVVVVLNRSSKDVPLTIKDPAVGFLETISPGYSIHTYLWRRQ

SMILES	Potency
C[C@@H](N1CCOCC1)[C@@](O)(c1ccccc1)c1ccccn1	> 11.4 µM (inactive)
O=C(O)c1ccccc1C1c2ccccc2Oc2ccccc21	> 11.4 µM (inactive)
C[C@@H](CS(=O)(=O)Cc1ccccc1)C(N)=O	> 11.4 µM (inactive)
Nc1cccc2cc(S(=O)(=O)Nc3ccc(C(=O)O)cc3)ccc12	> 11.4 µM (inactive)
Nc1c(OCC(=O)O)ccc2cc(S(=O)(=O)O)ccc12	> 11.4 µM (inactive)
O=C(O)c1nn(-c2ccc(Cl)cc2)c2c1C(=O)c1ccccc1C2=O	> 11.4 µM (inactive)
CN1CCCN(C)C1c1cc([N+](=O)[O-])ccc1O	> 11.4 µM (inactive)
Cc1cc(Cl)ccc1OCC(=O)Nc1nc(N)nc(N)n1	> 11.4 µM (inactive)
CC(=O)N[C@H](Cc1ccc(O)cc1)C(=O)O	> 11.4 µM (inactive)
O=C(O)c1ccccc1C(=O)Nc1cc2c(cc1Br)-c1ccccc1C2=O	> 11.4 µM (inactive)
[O-][N+]1(CC[N+]2([O-])CCCCC2)CCCCC1	> 11.4 µM (inactive)
COc1ccc([C@H](O)c2ccccn2)cc1	> 11.4 µM (inactive)
O=c1[nH]cc(CS(=O)(=O)Cc2c[nH]c(=O)[nH]c2=O)c(=O)[nH]1	> 11.4 µM (inactive)
O=C(O)c1ccc(Nc2ccnc3cc(Cl)ccc23)cc1O	> 11.4 µM (inactive)
N#CC(CC(=O)O)=C(c1ccccc1)c1ccccc1	> 11.4 µM (inactive)
N[C@H]1[C@@H](C(=O)O)[C@H]2C=C[C@H]1C2	> 11.4 µM (inactive)
N[C@H](CO)C(=O)NCC(=O)O (HELM PEPTIDE1{[dS].G}$$$$V2.0)	> 11.4 µM (inactive)
COC(=O)CCCC(=O)O	> 11.4 µM (inactive)
N#C[C@H]1CN[C@H](N)N[C@@H]1N	> 11.4 µM (inactive)
NC(N)=N/N=C\c1ccc(O)c(C(=O)O)c1	> 11.4 µM (inactive)

SMILES	Potency
O=C(O)CNCCc1ccccc1	> 11.4 µM (inactive)
Oc1ccc(Cl)cc1C=Nc1cnc2ccccc2c1	> 11.4 µM (inactive)
O=C1C2[C@@H](c3ccccc3)N[C@@H](c3ccccc3)C1[C@H](c1ccccc1)N[C@H]2c1ccccc1	> 11.4 µM (inactive)
O=CN1CCN(C[C@H](O)CN2CCCCC2)CC1	> 11.4 µM (inactive)
CC(=O)O[C@H]1CC[C@@]2(C)[C@@H](CC[C@H]3[C@H]2CC(=O)[C@@]2(C)[C@@H]3C[C@H]3CC(C)=CC(=O)[C@H]32)C1	> 11.4 µM (inactive)
Nc1nccc(Nc2ccc(S(N)(=O)=O)cc2)n1	> 11.4 µM (inactive)
COc1ccc(/C=N\NC(=O)O)cc1	> 11.4 µM (inactive)
Cc1ccc(N2CCN(CCC(=O)O)CC2)cc1	> 11.4 µM (inactive)
O=C(O)[C@@H]1[C@@H](C(=O)NCc2ccccn2)[C@@H]2C=C[C@@H]1O2	> 11.4 µM (inactive)
O=C(O)c1ccc(C(=O)c2ccccc2)c(C(=O)O)c1	> 11.4 µM (inactive)
O=C1[C@@H]2[C@@H]3C=C[C@H]([C@@H]2C(=O)N1CN1CCSCC1)[C@@H]1[C@@H]2C(=O)N(CN4CCSCC4)C(=O)[C@@H]2[C@H]31	> 11.4 µM (inactive)
O=C(NCc1cccnc1)[C@@H]1[C@@H](C(=O)O)[C@H]2CC[C@@H]1O2	> 11.4 µM (inactive)
CC(=O)[C@@H](C)CCO[C@@]1(C)OCC[C@@H]1C	> 11.4 µM (inactive)
O=C(O)[C@@H](Cc1c[nH]c2ccccc12)C(=O)NO	> 11.4 µM (inactive)
CCCCn1cnc2c(SC)ncnc21	> 11.4 µM (inactive)
Cc1cc2ccc(OC(=O)c3ccc(N=C(N)N)cc3)cc2oc1=O	> 11.4 µM (inactive)
O=C(O)CSc1cc(-c2ccccc2)nc2ccccc12	> 11.4 µM (inactive)
O=C(O)c1ccccc1CN1CCC[C@@H](C(=O)O)C1	> 11.4 µM (inactive)
NS(=O)(=O)c1ccc(NCc2cnc3ccccc3n2)cc1	> 11.4 µM (inactive)
